Structures are written as SMILES. Inconclusive results are not listed. Active and inactive are the calls of the source. The calls were made as follows: active = hit-call score of the fitted dose curve at least 0.9, where 1 is the maximum; inconclusive = response in the unintended direction; inactive = score below 0.9.

Results on eight compounds are retold here after PubChem BioAssay (EPA / NIEHS).

In assay [1] the target is Androgen receptor (Homo sapiens) (UniProt P10275). As to the kind of experiment: ATG_AR_TRANS: Attagene TRANS-FACTORIAL HepG2 Assay for human Androgen Receptor (AR) (AID 2282973). Particulars: HepG2 Attagene TRANS-FACTORIAL AR reporter transcription. Put shortly: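 Steps: transfect HepG2 with multiple GAL4-UAS reporter transcription units (TRANS format, exogenous NR-Gal4 protein); dose 24 h; isolate RNA, reverse-transcribe, PCR-amplify, FAM-label, HpaI-digest; resolve by capillary electrophoresis. Positive direction vs DMSO.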
Chain of Androgen receptor (Homo sapiens) (P10275 whole entry, looked up, the tested form may be a part): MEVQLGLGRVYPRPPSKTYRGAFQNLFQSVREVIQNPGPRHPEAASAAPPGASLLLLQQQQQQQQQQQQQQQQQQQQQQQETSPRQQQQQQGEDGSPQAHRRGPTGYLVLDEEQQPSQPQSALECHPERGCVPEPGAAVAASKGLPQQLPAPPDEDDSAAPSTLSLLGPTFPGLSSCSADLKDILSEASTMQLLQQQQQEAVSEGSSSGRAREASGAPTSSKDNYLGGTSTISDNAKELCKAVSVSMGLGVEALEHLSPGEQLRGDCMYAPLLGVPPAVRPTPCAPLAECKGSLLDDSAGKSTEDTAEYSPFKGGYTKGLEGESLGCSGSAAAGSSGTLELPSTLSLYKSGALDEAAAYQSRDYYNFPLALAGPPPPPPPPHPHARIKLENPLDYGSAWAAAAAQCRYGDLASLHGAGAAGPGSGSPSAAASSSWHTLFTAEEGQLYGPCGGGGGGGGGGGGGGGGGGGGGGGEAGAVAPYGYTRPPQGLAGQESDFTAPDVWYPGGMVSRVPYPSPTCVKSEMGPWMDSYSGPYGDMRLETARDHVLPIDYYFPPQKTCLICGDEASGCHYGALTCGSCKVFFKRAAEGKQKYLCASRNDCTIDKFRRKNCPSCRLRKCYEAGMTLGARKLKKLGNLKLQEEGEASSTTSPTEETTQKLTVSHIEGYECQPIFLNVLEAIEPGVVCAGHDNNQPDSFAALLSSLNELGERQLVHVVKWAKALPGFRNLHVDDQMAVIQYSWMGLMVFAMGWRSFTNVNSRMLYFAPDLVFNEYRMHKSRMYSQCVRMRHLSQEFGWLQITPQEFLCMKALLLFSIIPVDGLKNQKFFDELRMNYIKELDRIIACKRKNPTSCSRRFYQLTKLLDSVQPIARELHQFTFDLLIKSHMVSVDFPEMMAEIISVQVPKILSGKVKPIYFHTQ

Assay [2] addresses human AMP-activated Protein Kinase, alpha 1 (AMPKa1), PRKAA1 (gene 5562) (UniProt Q13131). As to the kind of experiment: NVS_ENZ_hAMPKa1: NovaScreen (NVS) Enzymatic Assay for human AMP-activated Protein Kinase, alpha 1 (AMPKa1) (AID 2283130). The method in brief:
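Recombinant human AMPKα1 activity was measured cell-free by fluorescent substrate conversion with electrophoretic mobility-shift separation, 1 h after dosing. Duplicate single-point screening was at 25 uM; actives (≥30% inhibition) were retested in concentration-response up to 50 uM.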

Assay [3] has as its target rat Corticotropin Releasing Factor Receptor (CRF), Crhr1 (gene 58959) (UniProt P35353). As to the kind of experiment: NVS_GPCR_rCRF: NovaScreen (NVS) G Protein-Coupled Receptor Assay for rat Corticotropin Releasing Factor Receptor (CRF) (AID 2283300). Put shortly: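 Rat cortical membranes used as receptor source in a radioligand competitive displacement binding assay; scintillation read 2 h after dosing. Primary screen run in duplicate at 25 uM; loss of signal versus DMSO baseline indicates binding.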

Assay [4] concerns the target human Acetylcholinesterase (AChE), ACHE (gene 43) (UniProt P22303). As to the kind of experiment: NVS_ENZ_hAChE: NovaScreen (NVS) Enzymatic Assay for human Acetylcholinesterase (AChE) (AID 2283129). Put shortly:
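Cell-free colorimetric enzyme-activity assay; compounds read 0.33 hour after dosing, loss of signal vs DMSO baseline. Primary screen in duplicate at 25 uM single concentration, with active compounds retested in concentration series.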

Assay [5] concerns the target rat Monoamine Oxidase, MAO-B, Peripheral (MAOBP), Maob (gene 25750) (UniProt P19643). As to the kind of experiment: NVS_ENZ_rMAOBP: NovaScreen (NVS) Enzymatic Assay for rat Monoamine Oxidase, MAO-B, Peripheral (MAOBP) (AID 2283242).
In assay [6] the test system is rat Monoamine Oxidase, MAO-A, Central (MAOAC), gene 29253. The assay can be described thus: NVS_ENZ_rMAOAC: NovaScreen (NVS) Enzymatic Assay for rat Monoamine Oxidase, MAO-A, Central (MAOAC) (AID 2283243).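 Also: potency refers to inhibition seen as signal drop below DMSO baseline.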 The method in brief: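 Rat brain tissue extract used as enzyme source in a cell-free radiometric assay, read by scintillation counting 1.5 hours after dosing. Loss of signal relative to DMSO baseline scored; primary screen at 25 uM in duplicate, actives followed up in concentration series.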

Assay [7] deals with rat Oxytocin Receptor (OXT), Oxtr (gene 25342) (UniProt P70536). As to the kind of experiment: NVS_GPCR_rOXT: NovaScreen (NVS) G Protein-Coupled Receptor Assay for rat Oxytocin Receptor (OXT) (AID 2283330). Put shortly: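 Radioligand displacement on rat uterine membranes, 1 h incubation, filter-based scintillation counting. Chemicals were screened in duplicate at 25 uM, and those passing threshold were retested in concentration-response up to 50 uM. Loss of binding was fitted versus DMSO.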
Chain of rat Oxytocin Receptor (OXT), Oxtr (gene 25342) (P70536 whole entry, looked up): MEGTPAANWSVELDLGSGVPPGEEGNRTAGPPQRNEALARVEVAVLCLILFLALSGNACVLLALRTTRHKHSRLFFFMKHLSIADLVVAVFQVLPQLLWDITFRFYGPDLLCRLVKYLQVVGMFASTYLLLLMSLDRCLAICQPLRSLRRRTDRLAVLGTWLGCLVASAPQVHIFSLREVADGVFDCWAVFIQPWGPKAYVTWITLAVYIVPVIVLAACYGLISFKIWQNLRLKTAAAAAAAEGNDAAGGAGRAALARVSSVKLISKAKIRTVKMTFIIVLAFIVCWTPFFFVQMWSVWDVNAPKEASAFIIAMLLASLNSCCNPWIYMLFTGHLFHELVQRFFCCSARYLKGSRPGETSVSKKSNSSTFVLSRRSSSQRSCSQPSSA

Assay [8] deals with rat CYP1A2, Cyp1a2 (gene 24297) (UniProt P04799). The assay can be described thus: NVS_ADME_rCYP1A2: NovaScreen (NVS) CYP450-related Enzyme Activity (ADME) Assay for rat CYP1A2 (AID 2283115). Put shortly:
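Cell-free recombinant rat enzyme with fluorogenic substrate, read by fluorescence intensity 1 hour after dosing. Loss of signal versus acetonitrile negative control; primary screen at 10 uM in duplicate, actives followed in concentration series.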

Assay [9] concerns rat Monoamine Oxidase, MAO-A, Peripheral (MAOAP), gene 29253. The assay can be described thus: NVS_ENZ_rMAOAP: NovaScreen (NVS) Enzymatic Assay for rat Monoamine Oxidase, MAO-A, Peripheral (MAOAP) (AID 2283237). Put shortly: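 Rat liver mitochondrial membranes served as the MAO-A source, with enzyme activity measured by radiometric scintillation counting 1.17 hours after dosing. Loss of signal was fitted against DMSO; primary screen used 25 uM in duplicate, follow-up used concentration series.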

Assay [10] addresses Norway rat Vesicular Monoamine Transporter (VMAT2), neurotransmitter transporter, Slc18a2 (gene 25549) (UniProt Q01827). As to the kind of experiment: NVS_TR_rVMAT2: NovaScreen (NVS) Transporter Assay for Norway rat Vesicular Monoamine Transporter (VMAT2), neurotransmitter transporter (AID 2283376).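 Also: actives lower the bound radioligand signal below the DMSO level.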 Put shortly:
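Tissue: rat forebrain extract. Format: competitive radioligand binding, cell-free. Timepoint: 1 h. Readout: filter radiodetection/scintillation. Screen: 25 uM in duplicate, then concentration series for actives. Baseline: DMSO.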

The target of assay [11] is human Raf-1 Proto-Oncogene, serine/threonine Kinase (RAF1), RAF1 (gene 5894) (UniProt P04049). As to the kind of experiment: NVS_ENZ_hRAF1: NovaScreen (NVS) Enzymatic Assay for human Raf-1 Proto-Oncogene, serine/threonine Kinase (RAF1) (AID 2283216). The method in brief: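 Cell-free recombinant kinase with specific fluorescent substrate, product separated by electrophoretic mobility shift; read 1 h after dosing. Primary screen at 25 uM in duplicate; hits then run in concentration-response up to 50 uM, fitted as loss of signal versus DMSO.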

Assay [12] addresses rat Monoamine Oxidase, MAO-B, Central (MAOBC), Maob (gene 25750) (UniProt P19643). As to the kind of experiment: NVS_ENZ_rMAOBC: NovaScreen (NVS) Enzymatic Assay for rat Monoamine Oxidase, MAO-B, Central (MAOBC) (AID 2283238). Put shortly:
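Compounds were first tested in duplicate at 25 uM against MAO-B from rat brain tissue; those passing the inhibition threshold were retested in concentration series up to 50 uM. Radiodetection by scintillation counting at 1.17 h, analysed against DMSO baseline.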

Assay [13] has as its target Voltage-dependent N-type calcium channel subunit alpha-1B (Rattus norvegicus) (UniProt Q02294). As to the kind of experiment: NVS_IC_rCaChN: NovaScreen (NVS) Ion Channel Assay for rat Calcium Channel, Type N (CaChN) (AID 2283317).
For assay [14], the target named is human Caspase 2 (CASP2), CASP2 (gene 835) (UniProt P42575). As to the kind of experiment: NVS_ENZ_hCASP2: NovaScreen (NVS) Enzymatic Assay for human Caspase 2 (CASP2) (AID 2283135). Put shortly:
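E. coli-expressed enzyme in a cell-free protease assay, fluorescence read 1 h after dosing. Compounds at 25 uM in duplicate, with concentration-response up to 50 uM for hits; loss of signal against DMSO baseline.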

In assay [15] the target is human CYP4F12, CYP4F12 (gene 66002) (UniProt Q9HCS2). The assay can be described thus: NVS_ADME_hCYP4F12: NovaScreen (NVS) CYP450-related Enzyme Activity (ADME) Assay for human CYP4F12 (AID 2283111). Put shortly:
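Cell-free fluorescence assay of recombinant human CYP4F12 activity on a specific substrate, read 0.5 h after dosing. Primary screen in duplicate at 10 uM, then concentration series for actives; loss of signal fitted against acetonitrile negative control.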

Assay [16] deals with human Fibroblast Growth Factor Receptor 1 (FGFR1), FGFR1 (gene 2260) (UniProt P11362). The assay can be described thus: NVS_ENZ_hFGFR1: NovaScreen (NVS) Enzymatic Assay for human Fibroblast Growth Factor Receptor 1 (FGFR1) (AID 2283159). Put shortly:
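Cell-free recombinant kinase with fluorescent substrate, product separated by electrophoretic mobility shift; read 1 hour after dosing, loss of signal relative to DMSO. Initial screen in duplicate at 25 uM, actives followed in concentration series.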

For assay [17], the target named is Protein deacetylase HDAC6 (Homo sapiens) (UniProt Q9UBN7). As to the kind of experiment: NVS_ENZ_hHDAC6: NovaScreen (NVS) Enzymatic Assay for human Histone Deacetylase 6 (HDAC6) (AID 2283164). The method in brief: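 Recombinant human HDAC6 with fluorescent substrate, 1 h; product separated from substrate by electrophoretic mobility shift. Primary screen in duplicate at 25 uM; actives retested singly in concentration-response up to 50 uM, fitted relative to DMSO.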

Assay [18] concerns the target human Protein Tyrosine Phosphatase Receptor Type C (PTPRC), PTPRC (gene 5788) (UniProt P08575). The assay can be described thus: NVS_ENZ_hPTPRC: NovaScreen (NVS) Enzymatic Assay for human Protein Tyrosine Phosphatase Receptor Type C (PTPRC) (AID 2283212). The method in brief: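 Yeast-extracted human PTPRC used in a cell-free colorimetric enzyme activity read-out, 1 h after dosing. Primary screen in duplicate at 25 uM; actives rerun in concentration-response up to 50 uM, DMSO as baseline.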

Chain of human Acetylcholinesterase (AChE), ACHE (gene 43) (P22303 whole entry, looked up): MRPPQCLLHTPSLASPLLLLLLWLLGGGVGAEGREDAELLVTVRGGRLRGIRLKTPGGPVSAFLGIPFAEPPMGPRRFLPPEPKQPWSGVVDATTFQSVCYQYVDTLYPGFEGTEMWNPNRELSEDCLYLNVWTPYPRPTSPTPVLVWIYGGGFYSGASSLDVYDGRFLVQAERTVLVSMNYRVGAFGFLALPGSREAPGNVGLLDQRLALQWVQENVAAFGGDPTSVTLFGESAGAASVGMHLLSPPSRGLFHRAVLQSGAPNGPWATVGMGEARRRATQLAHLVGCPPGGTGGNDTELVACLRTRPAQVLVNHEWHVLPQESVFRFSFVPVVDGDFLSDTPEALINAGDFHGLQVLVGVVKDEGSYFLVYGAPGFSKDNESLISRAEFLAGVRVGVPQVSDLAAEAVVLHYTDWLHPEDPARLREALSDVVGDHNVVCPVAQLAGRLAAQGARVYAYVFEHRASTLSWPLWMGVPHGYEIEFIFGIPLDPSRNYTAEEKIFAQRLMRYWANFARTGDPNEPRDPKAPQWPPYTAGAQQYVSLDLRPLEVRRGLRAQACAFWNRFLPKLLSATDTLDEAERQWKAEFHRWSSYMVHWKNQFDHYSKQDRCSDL
Chain of rat Monoamine Oxidase, MAO-B, Peripheral (MAOBP), Maob (gene 25750) (P19643 whole entry, looked up): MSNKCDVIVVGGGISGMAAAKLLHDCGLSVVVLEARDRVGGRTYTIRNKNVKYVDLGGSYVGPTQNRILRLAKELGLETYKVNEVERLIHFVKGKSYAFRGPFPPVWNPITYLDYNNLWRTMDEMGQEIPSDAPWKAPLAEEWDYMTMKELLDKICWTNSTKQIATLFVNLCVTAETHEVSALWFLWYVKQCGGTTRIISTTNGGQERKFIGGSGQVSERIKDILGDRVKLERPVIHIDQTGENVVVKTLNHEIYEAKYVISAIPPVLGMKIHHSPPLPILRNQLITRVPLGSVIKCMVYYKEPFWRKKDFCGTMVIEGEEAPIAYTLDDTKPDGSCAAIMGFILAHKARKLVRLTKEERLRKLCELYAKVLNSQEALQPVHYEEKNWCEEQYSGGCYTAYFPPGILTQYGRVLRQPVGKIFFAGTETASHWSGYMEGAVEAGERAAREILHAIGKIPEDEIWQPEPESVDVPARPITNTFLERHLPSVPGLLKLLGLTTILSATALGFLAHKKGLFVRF
Chain of human CYP4F12, CYP4F12 (gene 66002) (Q9HCS2 whole entry, looked up): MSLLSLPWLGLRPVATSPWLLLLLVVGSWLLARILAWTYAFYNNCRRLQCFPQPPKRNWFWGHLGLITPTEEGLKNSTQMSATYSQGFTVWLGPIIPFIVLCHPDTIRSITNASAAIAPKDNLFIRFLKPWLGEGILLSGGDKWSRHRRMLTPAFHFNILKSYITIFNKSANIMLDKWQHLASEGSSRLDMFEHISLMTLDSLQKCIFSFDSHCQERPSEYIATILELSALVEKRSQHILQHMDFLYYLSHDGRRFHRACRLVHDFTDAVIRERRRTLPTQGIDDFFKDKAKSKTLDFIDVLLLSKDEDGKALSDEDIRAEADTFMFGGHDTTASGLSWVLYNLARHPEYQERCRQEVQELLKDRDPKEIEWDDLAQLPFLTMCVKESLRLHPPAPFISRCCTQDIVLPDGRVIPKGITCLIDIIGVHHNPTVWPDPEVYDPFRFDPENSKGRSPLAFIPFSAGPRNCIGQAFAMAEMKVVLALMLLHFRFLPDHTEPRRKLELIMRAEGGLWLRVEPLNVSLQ
Chain of rat Corticotropin Releasing Factor Receptor (CRF), Crhr1 (gene 58959) (P35353 whole entry, looked up): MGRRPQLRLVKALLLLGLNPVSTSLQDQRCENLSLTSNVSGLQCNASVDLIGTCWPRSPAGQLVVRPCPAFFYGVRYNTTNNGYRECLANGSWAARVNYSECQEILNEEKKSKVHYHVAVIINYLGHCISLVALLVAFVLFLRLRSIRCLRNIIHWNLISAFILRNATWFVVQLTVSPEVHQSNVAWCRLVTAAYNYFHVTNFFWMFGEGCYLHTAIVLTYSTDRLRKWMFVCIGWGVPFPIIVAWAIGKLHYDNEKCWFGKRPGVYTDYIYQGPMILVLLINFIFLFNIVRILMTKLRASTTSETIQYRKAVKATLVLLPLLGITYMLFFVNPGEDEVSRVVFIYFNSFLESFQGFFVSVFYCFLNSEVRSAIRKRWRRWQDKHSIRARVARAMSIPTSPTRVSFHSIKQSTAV
Chain of human AMP-activated Protein Kinase, alpha 1 (AMPKa1), PRKAA1 (gene 5562) (Q13131 whole entry, looked up): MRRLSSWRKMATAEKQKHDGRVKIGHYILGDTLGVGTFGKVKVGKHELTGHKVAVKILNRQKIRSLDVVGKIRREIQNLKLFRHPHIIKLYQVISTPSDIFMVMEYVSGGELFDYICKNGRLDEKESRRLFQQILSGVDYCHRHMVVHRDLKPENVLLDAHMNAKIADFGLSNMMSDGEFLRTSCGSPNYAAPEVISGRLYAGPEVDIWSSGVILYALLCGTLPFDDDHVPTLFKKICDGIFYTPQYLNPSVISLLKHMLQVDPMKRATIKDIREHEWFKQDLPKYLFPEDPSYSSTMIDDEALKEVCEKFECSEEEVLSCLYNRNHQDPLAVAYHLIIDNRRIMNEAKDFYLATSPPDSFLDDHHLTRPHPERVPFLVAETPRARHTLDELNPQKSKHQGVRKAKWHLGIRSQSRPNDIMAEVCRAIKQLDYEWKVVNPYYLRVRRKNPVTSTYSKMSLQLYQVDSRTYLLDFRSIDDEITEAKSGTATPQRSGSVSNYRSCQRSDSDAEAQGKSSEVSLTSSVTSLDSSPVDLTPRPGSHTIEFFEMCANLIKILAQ
Chain of rat CYP1A2, Cyp1a2 (gene 24297) (P04799 whole entry, looked up): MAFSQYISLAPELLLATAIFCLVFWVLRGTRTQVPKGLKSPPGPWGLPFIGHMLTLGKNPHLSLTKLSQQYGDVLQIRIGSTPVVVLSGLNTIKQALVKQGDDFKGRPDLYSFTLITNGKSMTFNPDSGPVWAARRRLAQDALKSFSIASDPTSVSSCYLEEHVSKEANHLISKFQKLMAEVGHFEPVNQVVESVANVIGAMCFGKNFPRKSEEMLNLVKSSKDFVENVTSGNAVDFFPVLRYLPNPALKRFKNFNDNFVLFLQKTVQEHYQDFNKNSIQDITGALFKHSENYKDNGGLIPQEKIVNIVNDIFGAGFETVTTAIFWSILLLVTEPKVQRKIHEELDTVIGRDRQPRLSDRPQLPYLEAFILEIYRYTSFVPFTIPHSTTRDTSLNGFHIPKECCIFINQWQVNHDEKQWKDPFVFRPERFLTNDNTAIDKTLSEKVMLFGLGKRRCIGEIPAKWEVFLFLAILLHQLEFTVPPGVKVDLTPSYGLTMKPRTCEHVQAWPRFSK
Chain of Norway rat Vesicular Monoamine Transporter (VMAT2), neurotransmitter transporter, Slc18a2 (gene 25549) (Q01827 whole entry, looked up): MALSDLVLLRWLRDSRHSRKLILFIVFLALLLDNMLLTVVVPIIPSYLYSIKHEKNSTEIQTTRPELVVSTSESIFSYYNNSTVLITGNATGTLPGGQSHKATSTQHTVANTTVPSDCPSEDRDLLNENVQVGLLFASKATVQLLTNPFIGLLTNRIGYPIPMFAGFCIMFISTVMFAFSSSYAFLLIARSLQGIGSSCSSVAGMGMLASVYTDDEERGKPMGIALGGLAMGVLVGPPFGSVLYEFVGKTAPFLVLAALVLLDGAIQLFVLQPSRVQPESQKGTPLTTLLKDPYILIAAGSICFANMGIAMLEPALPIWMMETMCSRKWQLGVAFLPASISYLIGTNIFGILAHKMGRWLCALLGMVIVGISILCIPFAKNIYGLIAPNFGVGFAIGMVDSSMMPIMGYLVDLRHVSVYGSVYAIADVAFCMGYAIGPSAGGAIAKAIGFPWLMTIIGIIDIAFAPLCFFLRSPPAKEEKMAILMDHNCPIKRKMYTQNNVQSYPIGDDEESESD

As for `CCN(CC)C(=S)SSC(=S)N(CC)CC`, the compound was called inactive in assay [1], in assay [2] and in [3].
In the case of `CCN(Cc1cccnc1)C(=O)c1cccc(Cl)c1[C@]1(C)C(=O)N(Cc2ccc(OC)cc2OC)c2ccc(Cl)cc21`, the result in assay [1], in [4] and in assay [5] was inactive. In addition, the concentration at half-maximal activity (AC50) was 2.51 µM (active) in assay [6] and 0.0728 µM (active) in assay [7].
Take `c1cc[nH]c1`: the call in assay [1] and in assay [8] was inactive.
Take `CCCOc1sc(C(=O)N2CCC(c3cc(CN)ccc3F)CC2)c(C)c1Br`: the call in assay [1] and in [4] was inactive. In addition, the concentration at half-maximal activity (AC50) is 2.6 µM (active) in assay [9], 0.439 µM (active) in assay [6], 23.2 µM (active) in assay [7] and 2.89 µM (active) in [10].
With `O=C(O)c1cccc(N(Cc2cccnc2)c2ccc(OC(F)F)c(OC(F)F)c2)c1`, the result in assay [1], in assay [11], in assay [12] and in assay [13] was inactive. The AC50 in [4] was 8.26 µM (active).
Regarding `O=C(O)c1ccccc1C(=O)OCc1ccccc1`, the outcome in assay [1] and in [14] was inactive.
Turning to `NC(=O)c1nc(-c2cccc(-c3cc(F)ccc3OCC(F)(F)C(F)(F)F)c2)n[nH]1`, the compound was classed as inactive in assay [1], in [15] and in assay [5].
In the case of `Nc1cccc2c(N)cccc12`, the call in [1], in assay [16] and in assay [17] was inactive. The figures for the AC50 in assay [18], in assay [9] and in assay [6] were 5.35 µM (active), 25 µM (active) and 25 µM (active), respectively.

Usually AC50 stands for the concentration giving half of the maximal activity seen.
